Data on six sequences can be found in PMC7862700, “An all-to-all approach to the identification of sequence-specific readers for epigenetic DNA modifications on cytosine”.

Holding throughout (assay): DAPPL (digital affinity profiling via proximity ligation, sequencing); 10 mM Tris-HCl pH 7.5, 50 mM NaCl, 1 mM DTT, 4% glycerol, room temperature, 30 min; GST-TFs on glutathione beads, 16-mer random dsDNA library, 0.1% formaldehyde crosslink after washing; high values mean tight binding
Holding throughout (conditions): protein: recombinant; tags: N-terminal GST; dsDNA, one strand shown

One assay concerns the target T1, ERF (Homo sapiens, UniProt P50548 1-548).
T1 sequence: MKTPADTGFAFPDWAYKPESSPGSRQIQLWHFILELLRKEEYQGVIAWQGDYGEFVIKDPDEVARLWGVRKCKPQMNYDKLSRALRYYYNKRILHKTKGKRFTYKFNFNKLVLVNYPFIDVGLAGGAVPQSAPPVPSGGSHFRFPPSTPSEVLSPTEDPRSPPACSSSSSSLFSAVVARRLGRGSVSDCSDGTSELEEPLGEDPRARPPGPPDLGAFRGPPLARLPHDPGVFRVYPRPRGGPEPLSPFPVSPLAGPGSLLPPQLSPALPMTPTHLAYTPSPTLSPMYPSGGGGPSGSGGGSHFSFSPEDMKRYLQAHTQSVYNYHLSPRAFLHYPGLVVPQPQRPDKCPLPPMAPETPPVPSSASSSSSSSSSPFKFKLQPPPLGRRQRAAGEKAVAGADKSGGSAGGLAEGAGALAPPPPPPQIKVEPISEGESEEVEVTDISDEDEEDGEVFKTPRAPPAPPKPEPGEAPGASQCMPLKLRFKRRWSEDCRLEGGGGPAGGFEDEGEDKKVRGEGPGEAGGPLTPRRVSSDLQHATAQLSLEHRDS
In a few lines:
(§1)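 Binding signal is given per hexamer as its read frequency for a factor divided by its frequency in the tag-only sample. GST-fused human transcription factors were expressed in yeast, captured on glutathione beads, barcoded with DNA and pooled with that sample, then incubated with 200 nmole of a 16-mer random double-stranded DNA library in Tris/NaCl/DTT/glycerol buffer for 30 min at room temperature. The pools were then washed, crosslinked, proximity-ligated, amplified by PCR and sequenced on an Illumina NextSeq500.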

The target in the next assay is T2, ETV3L (Homo sapiens, UniProt Q6ZN32 1-361).
T2 sequence: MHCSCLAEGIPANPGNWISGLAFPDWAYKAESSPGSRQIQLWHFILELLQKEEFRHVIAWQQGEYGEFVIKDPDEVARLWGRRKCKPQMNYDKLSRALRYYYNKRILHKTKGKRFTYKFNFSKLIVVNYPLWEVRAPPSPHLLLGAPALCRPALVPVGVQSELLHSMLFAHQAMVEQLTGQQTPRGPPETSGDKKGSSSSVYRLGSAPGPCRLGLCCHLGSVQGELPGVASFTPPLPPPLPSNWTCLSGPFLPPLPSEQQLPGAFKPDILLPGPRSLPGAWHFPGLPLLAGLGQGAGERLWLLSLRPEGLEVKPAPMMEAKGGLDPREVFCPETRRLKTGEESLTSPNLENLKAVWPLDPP
In a few lines:
as §1

Another assay concerns the target T3, ETS2 (Homo sapiens, UniProt P15036 1-469).
T3 sequence: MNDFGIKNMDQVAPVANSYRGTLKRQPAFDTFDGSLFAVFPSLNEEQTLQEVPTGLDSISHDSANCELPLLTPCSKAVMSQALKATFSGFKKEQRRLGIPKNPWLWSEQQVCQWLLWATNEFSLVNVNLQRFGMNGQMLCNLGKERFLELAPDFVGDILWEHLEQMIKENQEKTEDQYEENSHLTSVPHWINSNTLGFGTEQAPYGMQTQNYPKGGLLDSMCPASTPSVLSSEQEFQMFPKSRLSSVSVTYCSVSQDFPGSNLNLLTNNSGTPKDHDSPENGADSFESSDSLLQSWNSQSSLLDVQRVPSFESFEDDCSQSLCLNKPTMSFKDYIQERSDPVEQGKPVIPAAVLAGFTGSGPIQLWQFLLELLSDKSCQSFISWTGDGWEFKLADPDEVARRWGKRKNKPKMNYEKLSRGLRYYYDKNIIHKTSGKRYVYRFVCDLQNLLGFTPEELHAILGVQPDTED
In a few lines:
as §1

The target in another assay is T4, SPDEF (Homo sapiens, UniProt O95238 1-335).
T4 sequence: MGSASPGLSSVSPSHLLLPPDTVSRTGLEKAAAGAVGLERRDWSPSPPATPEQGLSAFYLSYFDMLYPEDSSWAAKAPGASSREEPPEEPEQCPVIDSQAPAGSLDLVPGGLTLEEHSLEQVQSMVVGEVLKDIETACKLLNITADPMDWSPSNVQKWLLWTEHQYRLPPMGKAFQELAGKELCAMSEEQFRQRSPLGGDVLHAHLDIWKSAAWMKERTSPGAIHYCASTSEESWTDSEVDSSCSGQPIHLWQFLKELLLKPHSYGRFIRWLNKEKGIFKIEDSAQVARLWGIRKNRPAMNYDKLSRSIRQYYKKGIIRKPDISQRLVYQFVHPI
In a few lines:
as §1

The target in another assay is T5, ETV7 (Homo sapiens, UniProt Q9Y603 1-341).
T5 sequence: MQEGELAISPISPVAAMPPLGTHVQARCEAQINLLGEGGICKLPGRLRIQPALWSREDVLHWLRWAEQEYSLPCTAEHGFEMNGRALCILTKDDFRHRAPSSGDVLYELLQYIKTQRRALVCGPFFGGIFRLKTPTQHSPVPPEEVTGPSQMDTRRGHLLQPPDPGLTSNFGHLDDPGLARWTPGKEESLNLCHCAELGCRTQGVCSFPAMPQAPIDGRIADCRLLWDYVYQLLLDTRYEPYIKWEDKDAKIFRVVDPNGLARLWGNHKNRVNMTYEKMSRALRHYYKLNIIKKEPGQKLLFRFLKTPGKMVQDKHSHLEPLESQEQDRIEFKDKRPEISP
Put shortly:
as §1

The next assay has as its target T6, ELF5 (Homo sapiens, UniProt Q9UKW6-2 1-255).
T6 sequence: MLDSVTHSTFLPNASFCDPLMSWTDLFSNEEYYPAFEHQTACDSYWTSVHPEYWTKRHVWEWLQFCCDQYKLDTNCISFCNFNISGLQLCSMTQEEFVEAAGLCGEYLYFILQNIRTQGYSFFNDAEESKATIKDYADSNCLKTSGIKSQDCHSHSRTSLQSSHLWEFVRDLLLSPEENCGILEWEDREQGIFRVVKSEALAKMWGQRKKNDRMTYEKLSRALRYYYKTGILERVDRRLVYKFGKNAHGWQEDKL
In a few lines:
as §1

A further assay has as its target T7, ETV3 (Homo sapiens, UniProt P41162-2 1-143).
T7 sequence: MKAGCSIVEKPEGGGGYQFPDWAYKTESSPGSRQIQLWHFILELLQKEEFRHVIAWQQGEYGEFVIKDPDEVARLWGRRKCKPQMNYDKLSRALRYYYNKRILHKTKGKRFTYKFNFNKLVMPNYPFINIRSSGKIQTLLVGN
Put shortly: as §1

A further assay deals with ETV6 (Homo sapiens, UniProt P41212 1-452). In a few lines:
as §1

Sequence of ETV6 (P41212 whole entry): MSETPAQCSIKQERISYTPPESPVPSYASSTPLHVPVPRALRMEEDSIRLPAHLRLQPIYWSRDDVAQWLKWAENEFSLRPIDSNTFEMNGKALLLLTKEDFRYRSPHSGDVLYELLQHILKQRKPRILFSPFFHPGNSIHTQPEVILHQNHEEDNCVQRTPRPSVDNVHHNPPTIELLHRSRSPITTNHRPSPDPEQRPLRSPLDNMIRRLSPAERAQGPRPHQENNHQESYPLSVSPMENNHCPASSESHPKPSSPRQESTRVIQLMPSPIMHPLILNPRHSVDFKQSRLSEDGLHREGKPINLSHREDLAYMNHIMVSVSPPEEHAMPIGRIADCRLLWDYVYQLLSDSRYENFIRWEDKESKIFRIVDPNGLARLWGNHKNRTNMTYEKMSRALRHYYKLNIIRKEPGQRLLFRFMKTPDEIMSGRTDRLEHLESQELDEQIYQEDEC

As to CTTGAA, the binding signal was 1.2 fold enrichment (6-mer frequency, TF over GST control) with ERF; 1.11 fold enrichment (6-mer frequency, TF over GST control) in the assay with ETV3L; 1.16 fold enrichment (6-mer frequency, TF over GST control) with ETS2; 1.13 fold enrichment (6-mer frequency, TF over GST control) with SPDEF; 1.08 fold enrichment (6-mer frequency, TF over GST control) in the assay with ETV7; 1.15 fold enrichment (6-mer frequency, TF over GST control) in the assay with ELF5. The binding signal was 1.16 fold enrichment (6-mer frequency, TF over GST control) with ETV3 and 1.07 fold enrichment (6-mer frequency, TF over GST control) with ETV6.
Turning to GTTACT, the binding signal in the assay with ERF was 1.24 fold enrichment (6-mer frequency, TF over GST control); with ETV3L, 1.1 fold enrichment (6-mer frequency, TF over GST control); in the assay with ETS2, 1.21 fold enrichment (6-mer frequency, TF over GST control); with SPDEF it was 1.18 fold enrichment (6-mer frequency, TF over GST control); with ETV7, 1.25 fold enrichment (6-mer frequency, TF over GST control); with ELF5, 1.17 fold enrichment (6-mer frequency, TF over GST control). Further, the binding signal with ETV3 was 1.28 fold enrichment (6-mer frequency, TF over GST control); in the assay with ETV6 it was 1.21 fold enrichment (6-mer frequency, TF over GST control).
Regarding CACAAA, the binding signal with ERF was 1.18 fold enrichment (6-mer frequency, TF over GST control); with ETV3L, 1.16 fold enrichment (6-mer frequency, TF over GST control); in the assay with ETS2, 1.16 fold enrichment (6-mer frequency, TF over GST control); with SPDEF, 1.12 fold enrichment (6-mer frequency, TF over GST control); with ETV7, 1.01 fold enrichment (6-mer frequency, TF over GST control); with ELF5 it was 1.1 fold enrichment (6-mer frequency, TF over GST control). Also, the binding signal was 1.09 fold enrichment (6-mer frequency, TF over GST control) in the assay with ETV3 and 1.08 fold enrichment (6-mer frequency, TF over GST control) in the assay with ETV6.
TTTACG: the binding signal with ERF was 1.22 fold enrichment (6-mer frequency, TF over GST control); in the assay with ETV3L, 1.31 fold enrichment (6-mer frequency, TF over GST control); in the assay with ETS2, 1.29 fold enrichment (6-mer frequency, TF over GST control); with SPDEF, 1.26 fold enrichment (6-mer frequency, TF over GST control); with ETV7, 1.25 fold enrichment (6-mer frequency, TF over GST control); with ELF5, 1.32 fold enrichment (6-mer frequency, TF over GST control). Moreover, the binding signal in the assay with ETV3 is 1.19 fold enrichment (6-mer frequency, TF over GST control); with ETV6, 1.27 fold enrichment (6-mer frequency, TF over GST control).
On to TCTGTG, for which the binding signal was 1.15 fold enrichment (6-mer frequency, TF over GST control) with ERF; 1.2 fold enrichment (6-mer frequency, TF over GST control) in the assay with ETV3L; 1.13 fold enrichment (6-mer frequency, TF over GST control) with ETS2; 1.06 fold enrichment (6-mer frequency, TF over GST control) in the assay with SPDEF; 1.26 fold enrichment (6-mer frequency, TF over GST control) with ETV7; 1.04 fold enrichment (6-mer frequency, TF over GST control) with ELF5. In addition, the binding signal with ETV3 was 1.04 fold enrichment (6-mer frequency, TF over GST control); with ETV6, 1.07 fold enrichment (6-mer frequency, TF over GST control).
Regarding ACAGGA, the binding signal with ERF was 1.03 fold enrichment (6-mer frequency, TF over GST control); with ETV3L it was 1.11 fold enrichment (6-mer frequency, TF over GST control); in the assay with ETS2, 1.16 fold enrichment (6-mer frequency, TF over GST control); with SPDEF, 1.37 fold enrichment (6-mer frequency, TF over GST control); with ETV7, 1.11 fold enrichment (6-mer frequency, TF over GST control); with ELF5 it was 1.28 fold enrichment (6-mer frequency, TF over GST control). Further, the binding signal with ETV3 was 1.15 fold enrichment (6-mer frequency, TF over GST control); with ETV6 it was 1.19 fold enrichment (6-mer frequency, TF over GST control).
